Laboratory results taken from PubChem BioAssay AID504842 (National Center for Advancing Translational Sciences (NCATS), 2011).
Out of some 330,000 compounds screened, about 100 (0.03%) were called active. Roughly 1% stayed inconclusive and do not appear here. What follows is part of a selection rich in actives, with near analogues and random picks from the rest. Values without a mark were called inactive. Calls come from the whole dose curve; as a rule, active = well fitted inhibition curve with a large enough effect; inconclusive = small, poorly fitted or top-dose-only effect; inactive = flat fitted curve, though single readings scatter.

tested on: Chaperonin Mm-Cpn (Methanococcus maripaludis); experiment: Inhibitors of TCP-1 ring complex (TRiC) of Methanococcus maripaludis (MmCpn): qHTS; details: purified Mm-Cpn ATPase, ADP Transcreener TR-FRET; series mostly up to 76.9 µM; activity, negative = inhibition: at the top concentration; note: nearly all actives have a fitted effect of over 80% in size;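 for Potency: enzyme at 25 nM with ATP substrate at 10 µM during the reaction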
From the text: The eukaryotic chaperonin TRiC (for TCP-1 ring complex) is an essential and conserved chaperone required for the folding and activation of 10-15% of the proteins encoded by the human genome. […] The TRiC complex consist of two stacked 7-9 membered rings, each containing a central cavity. Substrates are folded within the cavity in an ATP-dependent manner. TRiC is a complex of eight different, essential proteins. As each of the genes encoding the eight subunits is essential for cell viability and no protocol has been developed to over-express this enzyme to high levels. That is why several groups studying the TRiC chaperonin have turned to the archaeal homolog of TRiC, Methanococcus maripaludis (Mm-CPN), and have used this enzyme as a model system for the study of the type II chaperonin family. Small molecule inhibitors of the Mm-CPN enzyme would be extremely useful to study the mechanism of chaperonin activity. Importantly, TRiC and Mm-CPN both require ATP hydrolysis for function. Furthermore, the ATP binding sites are highly conserved among these type II chaperonins. This provides us with an easy, well tested and straightforward assay to identify inhibitors of chaperonin activity. The Mm-CPN assay was developed in 1536-well plate format using the HTRF Transcreener ADP assay kit (Cisbio, Bedford, MA). This assay applied the time resolved fluorescence resonance energy transfer (TR-FRET) principle. ATP in the presence of Mm-CPN is converted to ADP + Pi. An antibody labeled with Eu3+-Cryptate specific and bound to ADP labeled with […] (d2) competes with the unlabeled ADP generated by Mm-CPN. The resulting TR-FRET signal is inversely proportional to the concentration of ADP in the sample. In this assay a reduction in TR-FRET signal is observed with ATP turnover. NIH Chemical Genomics Center [NCGC] NIH Molecular Libraries Probe Centers Network [MLPCN] MLPCN Grant: DA030554-01A1 Assay Submitter (PI): Judith Frydman, Stanford University
Purified Mm-CPN was supplied by the laboratory of Dr. Judith Frydman. Protein samples were stored at -80C as single use aliquots. Protein was thawed in ambient temperature water bath and placed on ice once thawed. Buffer was prepared fresh day of screen. The buffer composition below was used to prepare the working solution of the Mm-CPN protein and ATP substrate. The buffer is comprised of 30 mM TRIS pH 7.4, 100mM KCl, 5mM MgCl2, and 1mM DTT. A final concentration of 25nM Mm-CPN and 10uM ATP per well were used in the screen. Instructions according to the manufacturer were followed for the ADP Transcreener kit. Used 1536 well Greiner white, medium binding (MB), solid bottom plates. Plates were read on the PerkinElmer EnVision plate reader using Excitation = 320 nm and Emission = […], 665 nm. Protocol- 1.Dispense 1.5ul per well of working [Mm-CPN] = 50nM (or 75 ng / well) 2.Spin plate at 1000 rpm for 30 seconds 3.23nl of compound transferred per well 4.Incubate at 37degC for 10 minutes 5.Dispense 1.5ul per well of working [ATP] = 20uM 6.Incubate at 37degC for 30 minutes 7.Dispense 3ul per well of Anti-ADP Cryptate / ADP-d2 mix (prepared as instructed by Cisbio) 8.Incubate at ambient for 30 minutes 9.Read using EnVision
% is set by controls: 0 for no effect and ±100 for the full control effect; potency is the fitted concentration of half-maximal effect.

Structure (SMILES) | activity, negative = inhibition | Potency
Cc1ccc(-n2c(C)cc(/C=C(\C#N)C(=O)NCC3CCCO3)c2C)cc1 (stereo not given) | -2.2% (inactive) | 
O=C(CNCc1ccc(Cl)cc1)Nc1cccc(C(=O)O)c1 | -0.15% (inactive) | 
CN(CC(=O)NCCc1ccc(F)cc1)CC(=O)Nc1ccc(F)c(F)c1F | 1.1% (inactive) | 
CCN(CC(=O)Nc1cc(Cl)ccc1C)C(=O)CSCc1ccccc1 | 1.09% (inactive) | 
O=S(=O)(c1ccc(-c2ccccc2)cc1)N1CCCC1 | -3.69% (inactive) | 
CCC1CCCCN1C(=O)CSc1nc(C)cc(C)n1 (stereo not given) | -8.6% (inactive) | 
COC(=O)c1ccc(Nc2ncnc3sccc23)cc1 | -13.1% (inactive) | 
OCCNc1nc2ccccc2n1-c1ncnc2sc3c(c12)CCC3 | 0.0901% (inactive) | 
CC(=O)NS(=O)(=O)c1ccc(NC(=O)/C=C/c2ccccc2Cl)cc1 | -0.316% (inactive) | 
CC(C)(C)c1cc2cccnc2n1Cc1cccc(F)c1 | 1.5% (inactive) | 
O=S(=O)(NC1CCN(S(=O)(=O)c2ccc3c(c2)OCCO3)CC1)c1c(F)cccc1F | 0.533% (inactive) | 
CCOc1cc(/C=C(/C#N)c2ccc(Cl)cc2)cc(Cl)c1OCC(=O)O | 1.28% (inactive) | 
CC(C)c1nc2oc3c(N4CCN(C)CC4)ncnc3c2c2c1CCC2 | -8.03% (inactive) | 
Cc1ccc(C(=O)OCC(=O)Nc2ccc(Cl)cn2)cc1S(=O)(=O)N1CCOCC1 | 1.87% (inactive) | 
Cc1ccc(C)c(CSc2nc(-c3ccco3)nc3c2c(=O)n(C)c(=O)n3C)c1 | 2.6% (inactive) | 
CC(C)(C)c1ccc(S(=O)(=O)N2CCN(C(=O)c3ccc4c(c3)C(=O)N(Cc3ccncc3)C4=O)CC2)cc1 | -0.64% (inactive) | 
NC(=O)C1CCN(c2nc(-c3cccc(F)c3)cs2)CC1 | 0.604% (inactive) | 
O.O.O.O=S(=O)([O-])OC[C@H]1O[C@@H](O[C@]2(COS(=O)(=O)[O-])O[C@H](OS(=O)(=O)[O-])[C@@H](OS(=O)(=O)[O-])[C@@H]2OS(=O)(=O)[O-])[C@H](OS(=O)(=O)[O-])[C@@H](OS(=O)(=O)[O-])[C@@H]1OS(=O)(=O)[O-].[Al] | 0.62% (inactive) | 
Cc1ccc(C)c(NC(=O)C(c2ccccc2)N2CCN(CC(=O)NC3CC3)CC2)c1 (stereo not given) | -0.786% (inactive) | 
COc1cc(C(c2c(NC(=O)c3ccco3)sc(C)c2C)N2CCOCC2)cc(OC)c1OC (stereo not given) | -2.89% (inactive) | 
O=C(Nc1ccncc1)c1cc(-c2ccccn2)nc2ccc(Br)cc12 |  | 44.7 µM (active)
C=CCC(NCCCO)c1cccc(OC)c1OC (stereo not given) | -2.38% (inactive) | 
CCOC(=O)NC(=O)C(=CNc1cccc(OC)c1)C(=O)NC(=O)OCC | -0.345% (inactive) | 
O=C(CCC(=O)c1ccccc1)NCc1cccc(C(F)(F)F)c1 | -0.0071% (inactive) | 
COc1ccc(O)c(/C=N/N=C/c2cccc([N+](=O)[O-])c2)c1 | 1.75% (inactive) | 

Structure (SMILES) | activity, negative = inhibition | Potency
CCCN1Cc2cccc(C(=O)Nc3ccc(S(=O)(=O)N4CCCCCC4)cc3)c2C1=O | -4.72% (inactive) | 
COc1ccc2nc(NC3=NCN(CC4CCCO4)CN3)nc(C)c2c1 (stereo not given) | 1.76% (inactive) | 
COC(=O)C1CCN(C(=O)NC2CC(=O)N(c3ccc4c(c3)OCCO4)C2)CC1 (stereo not given) | 3.08% (inactive) | 
CN(C)CCCNc1c2c(c(C#N)c3nc4ccccc4n13)CCC2 | -0.924% (inactive) | 
O=C(Nc1cccnc1)c1noc2c1CCCCC2 | -0.428% (inactive) | 
C=CS(=O)c1sc(Cl)c(N2CCOCC2)c1[N+](=O)[O-] (stereo not given) | -1.91% (inactive) | 
O=C(CSc1ncnc2c1cnn2CCc1ccccc1)Nc1ccc(F)cc1 | -0.16% (inactive) | 
O=S(=O)(c1cc(Cl)ccc1Cl)N1CCN(Cc2ccco2)CC1 | 0.0715% (inactive) | 
CCN(CC)CCN1C(=O)C(=O)/C(=C(/O)c2cnn(-c3ccccc3)c2C)C1c1cccs1 (stereo not given) | -1.3% (inactive) | 
CCN1C(=S)N[C@@H](c2cccc(C(F)(F)F)c2)C(C(=O)OC)=C1C | 3.56% (inactive) | 
CCOc1ccc(NC(=O)CCCCCN2C(=O)[C@@H]3Cc4ccccc4CN3C2=O)cc1 | 1.25% (inactive) | 
CCCNCc1cc(OCC)c(OCC(=O)Nc2ccccc2)cc1Br | -4.4% (inactive) | 
CC(c1ccccc1)n1c(NCCCn2ccnc2)nc2c1c(=O)[nH]c(=O)n2C (stereo not given) | 0.8% (inactive) | 
COc1ccccc1NC(=O)c1cc(N2C(=O)C3C4CCC(C4)C3C2=O)ccc1Cl (stereo not given) | 1.31% (inactive) | 
Nc1ccn(C2CC(O)C(CO)O2)c(=O)n1 (stereo not given) | 1.62% (inactive) | 
CCn1c2ccccc2c2cc(NC(=O)Nc3ccc([N+](=O)[O-])cc3C)ccc21 | 1.13% (inactive) | 
CC(C)CCN1CCN(Cc2ccc(C(F)(F)F)cc2)CC1CCO (stereo not given) | 0.684% (inactive) | 
O=c1[nH]c(CSc2ccccc2)nc2c1oc1ccccc12 | 1.87% (inactive) | 
Nc1ccc(Nc2cc(O)c3ncccc3c2)cc1 | -3.06% (inactive) | 
CCc1nn(CCCC(=O)Nc2ccc(C)cc2C)c(=O)c2cc3occc3n12 | 1.57% (inactive) | 
Cc1ccc2nc(-c3ccccn3)cc(C(=O)Nc3ccc4c(c3)OCO4)c2c1 | -7.87% (inactive) | 
CCOc1ccccc1NC(=S)NC(=O)CCc1ccccc1 | 0.822% (inactive) | 
COc1cc(C2C(C(=O)c3sc(C)nc3C)=C(O)C(=O)N2CCN(C)C)cc(OC)c1OC (stereo not given) | -0.311% (inactive) | 
Cc1ccc(S(=O)(=O)Nc2ccc3c(c2)C(=O)N([C@H](C)CO)C[C@@H](C)[C@@H](CN(C)C(=O)Nc2cccc4ccccc24)O3)cc1 | 2.37% (inactive) | 
NC(=O)c1cc(-c2cccnc2)nc2ccc(Br)cc12 | -1.29% (inactive) | 
